BCR signal inh: blocks chronic active B-cell receptor signaling; ABC-DLBCL IkBa-CBG/CBR reporter, luminescence ratio, 4 h; Potency, µM (highest dose often 46.1 µM), without a hit: at the top dose activity change, negative = inhibition, actives largely listed as inhibitors; 340,000 tested, 0.05% active; AID 493014; active = well fitted inhibition curve with a large enough effect in the signal ratio, with a control signal flat, not every such curve was filed as active; inconclusive = small, poorly fitted or top-dose-only effect, or effect the other way, or a change in a side signal; the % refers to the signal ratio;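 also: plate controls were basal doxycycline-induced cells for no effect and cells given 10 µM MG132 for full effect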
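TMD8 human ABC-DLBCL cells with doxycycline-inducible IκBα–green luciferase fusion and unfused red luciferase, in 0.5% FBS medium; compounds up to 46 uM, 4 h at 37C. Green/red luminescence ratio, filter-overlap corrected, fitted to concentration-response curves.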
gsp agonist: gsp mutant agonism; gsp mutant cells, cAMP HTRF, 30 min; Potency, µM (top dose mostly 76.9 µM), inactives show at the highest dose activation (cAMP increase), usual class: activators; 340,000 tested, 0.13% active; AID 624287; active = well fitted activation curve with a large enough effect; inconclusive = small, poorly fitted or top-dose-only effect, or another doubt; inactive = no such curve, though single readings can be large or run the other way; cell line not stated here;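 also: phosphodiesterase inhibitor Ro 20-1724 added with compounds to block cAMP breakdown; nearly all actives have a fitted effect of over 60% in size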
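Cells in DMEM/10% FBS with G418 were pretreated with compounds in DMSO plus […] (300 uM stock) for 30 min at 37C. cAMP was measured by HTRF (cAMP-d2 plus anti-cAMP antibody-K) after 30 min at room temperature.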
ASM inhibitor: inhibitors of human secretory acid sphingomyelinase; P17405; placental ASM, HMU-PC fluorogenic substrate, 60 min; Potency, µM (doses to about 57.5 µM), for the others: top-dose activity change, negative = inhibition, most hits filed as inhibitors; 340,000 tested, 0.006% active; AID 504937; active = well fitted inhibition curve with a large enough effect; inconclusive = small, poorly fitted or top-dose-only effect; inactive = no such curve, though single readings can be large or run the other way
Target sequence (P17405 47-631 limits assumed): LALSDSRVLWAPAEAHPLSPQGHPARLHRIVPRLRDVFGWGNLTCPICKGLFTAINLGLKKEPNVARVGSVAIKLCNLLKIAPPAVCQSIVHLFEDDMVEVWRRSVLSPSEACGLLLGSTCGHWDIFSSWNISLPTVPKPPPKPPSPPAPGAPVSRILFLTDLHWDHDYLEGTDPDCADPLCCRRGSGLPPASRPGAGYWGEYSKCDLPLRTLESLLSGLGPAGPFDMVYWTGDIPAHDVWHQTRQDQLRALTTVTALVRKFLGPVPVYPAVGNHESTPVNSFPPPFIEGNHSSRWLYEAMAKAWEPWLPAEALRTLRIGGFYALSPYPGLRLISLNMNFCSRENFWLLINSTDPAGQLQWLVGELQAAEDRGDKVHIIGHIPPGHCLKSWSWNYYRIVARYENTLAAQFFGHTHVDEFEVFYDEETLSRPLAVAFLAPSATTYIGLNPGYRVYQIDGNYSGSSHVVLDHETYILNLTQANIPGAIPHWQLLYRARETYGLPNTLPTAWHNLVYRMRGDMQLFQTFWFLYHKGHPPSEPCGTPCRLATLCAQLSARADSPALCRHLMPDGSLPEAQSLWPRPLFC
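qHTS format. ASM enzyme prepared from human placenta hydrolyses the fluorogenic substrate HMU-PC0 (9 uM final) over 60 min at 37 °C after a 10 min compound preincubation.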
MBNL1-CUG inh: blocks human MBNL1 binding to CUG repeat RNA | Potency, µM (titrated, usually from 57.5 µM), without a hit: at the highest dose activity change, negative = inhibition, hits mostly inhibitors | 280,000 tested, 0.036% active | Q9NR56 | TR-FRET MBNL1-His/biotin-(CUG)12 binding, 665/545 ratio | AID 2675; active = well fitted inhibition curve with a large enough effect in the signal ratio, with a control signal flat, not every such curve was filed as active; inconclusive = small, poorly fitted or top-dose-only effect, or effect the other way, or a change in a side signal; inactive = no such curve, though single readings can be large or run the other way; the % refers to the signal ratio; also: % is scaled to controls: 0 for no effect and ±100 for the full control effect
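Compounds (final 92 nM to 58 uM) are added to His-tagged MBNL1 and biotin-(CUG)12, then terbium anti-His antibody and streptavidin-XL665 (5 nM final). After 60 min at room temperature, the 665/545 nm ratio is read.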
gsp antagonist: antagonizes gsp, the McCune-Albright syndrome mutation; gsp-mutant cells, cAMP HTRF, 30 min; Potency, µM (doses to about 76.9 µM), inactives show at the top dose activity change, negative = inhibition, hits mostly inhibitors; 340,000 tested, 0.4% active; AID 624288; calls by dose curve; cell line not stated here;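 also: intracellular cAMP measured with PDE inhibitor Ro 20-1724 present during compound exposure; % is scaled to controls: 0 for no effect and ±100 for the full control effect; nearly all actives have a fitted effect of over 65% in size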
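Cells in G418 medium, seeded 16-24 h, 37C; buffer exchange to DPBS + 1 mM CaCl2, 0.5 mM MgCl2, 0.05% BSA; cpds in DMSO + […] (300 uM stock), 30 min 37C; HTRF cAMP detection.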
Numbers without * were called inactive; i = inactive; ? = inconclusive; · = not tested or not shown; [ ] = remark or other dose. Rows were chosen to be rich in hits. Some 0.62% of all compounds tested hit in one or more screens of this group. Potency is read from the fitted curve at half-maximal effect.

SMILES	BCR signal inh	gsp agonist	ASM inhibitor	MBNL1-CUG inh	gsp antagonist
CC(=O)Nc1ccc(S(=O)(=O)Nc2cccc(-n3cnnn3)c2)cc1	-12%	7.9µM*	1%	6%	8%
Cc1ccc2nc(-c3cccc(SC4CCCCC4)c3)c(NCc3ccccc3)n2c1	1%	13%	314%	·	?
CCCCNc1nc2c(S(=O)(=O)c3ccccc3)nnn2c2ccccc12	5%	22µM*	4%	?	19%
CCOC(=O)CCCCC(=O)c1[nH]c(=O)[nH]c1CSCCO	2%	-26%	3%	3.5µM*	0%
CCOC(=O)C1=C(CN2CCN(C(=O)c3ccco3)CC2)NC(=O)NC1c1ccc(OC)cc1 (stereo not given)	-2%	13%	2%	-4%	-8%
Cc1sc2ncnc(N3CCC(C(=O)NNC(=O)COc4ccc(Cl)cc4)CC3)c2c1C	·	?	9%	·	32µM*
CC(NC(=O)Nc1nnc(C(F)(F)F)s1)(C(F)(F)F)C(F)(F)F	13%	?	-2%	0%	6.3µM*
COC(=O)c1ccccc1-c1ccc(/C=N/Nc2nc(N3CCCC3)nc(N3CCCC3)n2)o1	?	0%[15.4 µM]	i	7%	25µM*
CC(C)(C)C(=O)NC(=S)NNC(=O)c1sc2ccccc2c1Cl	?	-56%	10%	15%	50µM*
COc1ccc(OC)c(-c2nc(C(=O)NCC3CCCO3)cc3c2[nH]c2ccccc23)c1 (stereo not given)	?	·	42%	-2%	?
Cn1c(=O)cc(SCC(=O)NCCC2=CCCCC2)c2ccc(Cl)cc21	-1%	-2%	4%	·	5%
O=C(Nc1cccc(Cl)c1)Nc1cc(S(=O)(=O)N2CCCCC2)ccc1Cl	?	13%	-12%	-2%	25µM*
Cc1ccc(-c2csc(N/N=C/c3ccco3)n2)cc1	11%	5%	17%	-9%	-9%
COc1cccc(/C=N/Nc2ncnc(Cl)c2N)c1O	?	-10%	2%	·	-1%
CCOC(=O)c1ccc(NC(=O)c2ccc3c(c2)C(=O)N(Cc2cccnc2)C3=O)cc1	-4%	?	-13%	?	35µM*
Cn1c([N+](=O)[O-])cnc1N1CCN(c2nncs2)C1=O	3%	10µM*	3%	?	5%
O=[N+]([O-])c1ccc(-c2cnc(SCc3ccccc3Cl)[nH]2)cc1	?	-4%	-20%	?	-10%
O=[N+]([O-])c1ccc(N/N=C/c2sc(N3CCOCC3)nc2-c2ccccc2)c(S(=O)(=O)Nc2ccccc2Cl)c1	-1%	-107%	?	17%	4µM*
COc1ccc(NC(=O)c2cc3c(-c4ccc(OC)c(OC)c4)nn(C)c3s2)cc1OC	?	-20%	-30%	-10%	-24%
COc1ccc(CCNS(=O)(=O)c2c(C)[nH]c(C)c2C(=O)N2CCCCC2)cc1OC	5%	?	-2%	-3%	-4%
CCCCNC(=O)/C(C#N)=C/c1ccc(F)cc1F	?	-1%[15.4 µM]	7%	·	11µM*
CCCn1c(SCC(=O)Nc2ccccc2C(=O)NC2CC2)n[nH]c1=O	-1%	45µM*	0%	·	31%
COc1ccc(C)c(-n2c(=O)n(Cc3ccccc3)c(=O)c3[nH]cnc32)c1	?	-15%	5%	·	11%
C/C(=N\NC(=O)c1ccc(-c2ccccc2)cc1)C1C(=O)c2ccccc2C1=O	2%	3%	-22%	-5%	28µM*
CCCOc1ccc2c(c1)C(=NN=C(N)N)c1cc(OCCC)ccc1-2	?	16%	?	0%	6%
SMILES	BCR signal inh	gsp agonist	ASM inhibitor	MBNL1-CUG inh	gsp antagonist
COc1ccc(Cl)cc1NC(=O)CN(C)C(=O)c1ccc(N2CCCCCC2)c([N+](=O)[O-])c1	-1%	5%	-12%	·	-18%
N#C/C(=N\Nc1cccc(Cl)c1)C(=O)c1ccccc1	?	0%	-10%	-12%	16µM*
CC(=O)Nc1ccc(C(=O)Nc2cccc(S(=O)(=O)N(C)c3ccccc3)c2)cc1	-2%	13%	-8%	·	-18%
O=C(CSc1nnc(-c2ccncc2)n1Cc1ccco1)Nc1ccccc1Cl	-4%	4%	1%	-5%	5%
Oc1cc2ccccc2cc1-c1n[nH]c(=S)o1	?	12%	69%	6%	28µM*
CC(=O)NC(CSc1cc(C)nc2ccc(Br)cc12)C(=O)O (stereo not given)	2%	2.8µM*	-3%	21%	25%
Cc1cc(-c2ccc([N+](=O)[O-])cc2)cc(C)n1	·	-10%	0%	·	-4%
Cc1ccc2nc(C(=O)N3CCCC(Nc4ccc(F)cc4)C3)cn2c1 (stereo not given)	2%	-1%[15.4 µM]	2%	-1%	-7%
CCOC(=O)COc1cc(OCC(=O)OCC)c2c3c(c(=O)oc2c1)CCCC3	?	11µM*	-3%	5%	?
CC(OC(=O)CN(C)S(=O)(=O)c1ccc(Cl)cc1)C(=O)Nc1ncc(Cl)cc1Cl (stereo not given)	0%	-1%	0%	6%	-22%
Cc1ccc2nc(N(Cc3cccnc3)C(=O)c3ccco3)sc2c1	1%	·	·	·	·
O=C(COc1ccc(Cl)cc1)OCC(=O)N1CCOCC1	3%	?	1%	·	-4%
CSCC[C@@H](C(=O)NCCCCCCCCCCC(=O)N1CCN(C(=O)OC(C)(C)C)CC1)n1cc(CCO)nn1	-8%	-23%	5%	·	32µM*
CCCc1cc(C(=O)Nc2ccc(C(=O)c3ccc(F)cc3)cc2)n(C)n1	-4%	21%	-2%	3%	35µM*
CCc1cccc(NC(=O)CCCN2C(=O)NC(C)(C)C2=O)c1	?	-29%	7%	·	-6%
Cc1c(/C=N/Nc2nc3ccccc3[nH]2)c2ccccc2n1C	?	6%[15.4 µM]	-23%	-10%	40µM*
CCCCC1C(=O)CC[C@H]2[C@@H]1CC(=O)[C@@H]2C/C=C\CCCC(=O)O (stereo not given in full)	21µM*	·	-4%	-14%	-16%
O=C(c1cc(COc2ccc3ncccc3c2)on1)N1CCC(O)CC1	-3%	2%[15.4 µM]	-1%	-1%	-8%
COc1ccc(CCNC(=O)C2CC(=O)N(c3ccc(Br)cc3)C2)cc1OC (stereo not given)	-1%	-21%	-1%	-7%	30%
CCc1ccc(NC(=O)C2CCN(S(=O)(=O)c3ccc4[nH]c(=O)ccc4c3)CC2)cc1	-7%	2%	-1%	-4%	5%

Assay outcomes from PubChem BioAssay.
